# According to publication PMC7862700, “An all-to-all approach to the identification of sequence-specific readers for epigenetic DNA modifications on cytosine”:
# Key:
# Assay in all cases: DAPPL (digital affinity profiling via proximity ligation, sequencing); 10 mM Tris-HCl pH 7.5, 50 mM NaCl, 1 mM DTT, 4% glycerol, room temperature, 30 min; GST-TFs on glutathione beads, 16-mer random dsDNA library, 0.1% formaldehyde crosslink after washing; high values mean tight binding
# Conditions in all cases: protein: recombinant; tags: N-terminal GST; dsDNA, one strand shown
# FLI1 = target: T1, FLI1 (Homo sapiens, UniProt Q01543 1-452)
# T1 sequence: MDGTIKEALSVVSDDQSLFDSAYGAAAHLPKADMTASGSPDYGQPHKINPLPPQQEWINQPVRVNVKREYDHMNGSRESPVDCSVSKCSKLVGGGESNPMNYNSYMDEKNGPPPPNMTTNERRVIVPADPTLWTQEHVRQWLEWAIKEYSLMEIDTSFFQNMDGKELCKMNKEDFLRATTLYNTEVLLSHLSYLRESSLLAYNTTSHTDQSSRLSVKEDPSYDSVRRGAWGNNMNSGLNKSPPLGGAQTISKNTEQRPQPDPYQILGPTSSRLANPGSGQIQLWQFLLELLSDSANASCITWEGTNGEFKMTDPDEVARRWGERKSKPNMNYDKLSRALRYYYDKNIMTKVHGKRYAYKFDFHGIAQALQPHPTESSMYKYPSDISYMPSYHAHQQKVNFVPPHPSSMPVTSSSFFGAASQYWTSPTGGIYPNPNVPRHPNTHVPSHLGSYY
# Outline: (§1)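 Yeast served to express human transcription factors as GST fusions, which were then captured on glutathione beads and labelled with DNA barcodes. Pooled with a tag-only sample, they were incubated with 200 nmole of a 16-mer random double-stranded DNA library for 30 min at room temperature in Tris/NaCl/DTT/glycerol buffer, washed, crosslinked with 0.1% formaldehyde, ligated by proximity, amplified by PCR and sequenced. Dividing each hexamer's read frequency for a factor by its frequency for the tag-only sample gives the binding signal.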
# GABPA = target: T2, GABPA (Homo sapiens, UniProt Q06546 1-454)
# T2 sequence: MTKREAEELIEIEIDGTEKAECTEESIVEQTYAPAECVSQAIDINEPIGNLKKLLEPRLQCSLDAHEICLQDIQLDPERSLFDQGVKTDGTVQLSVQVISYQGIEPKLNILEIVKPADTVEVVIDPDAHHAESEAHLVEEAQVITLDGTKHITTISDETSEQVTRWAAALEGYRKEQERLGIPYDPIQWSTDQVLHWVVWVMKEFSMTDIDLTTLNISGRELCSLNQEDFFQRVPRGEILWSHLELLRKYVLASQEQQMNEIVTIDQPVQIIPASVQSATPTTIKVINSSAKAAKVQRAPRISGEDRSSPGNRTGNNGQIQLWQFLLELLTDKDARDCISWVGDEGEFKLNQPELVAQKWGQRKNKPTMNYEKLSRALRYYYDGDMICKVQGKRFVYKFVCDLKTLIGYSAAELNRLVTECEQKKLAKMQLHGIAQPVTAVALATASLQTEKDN
# Outline: as §1
# ELF1 = ELF1 (Homo sapiens, UniProt P32519 1-619)
# ELF1, sequence (P32519 whole entry): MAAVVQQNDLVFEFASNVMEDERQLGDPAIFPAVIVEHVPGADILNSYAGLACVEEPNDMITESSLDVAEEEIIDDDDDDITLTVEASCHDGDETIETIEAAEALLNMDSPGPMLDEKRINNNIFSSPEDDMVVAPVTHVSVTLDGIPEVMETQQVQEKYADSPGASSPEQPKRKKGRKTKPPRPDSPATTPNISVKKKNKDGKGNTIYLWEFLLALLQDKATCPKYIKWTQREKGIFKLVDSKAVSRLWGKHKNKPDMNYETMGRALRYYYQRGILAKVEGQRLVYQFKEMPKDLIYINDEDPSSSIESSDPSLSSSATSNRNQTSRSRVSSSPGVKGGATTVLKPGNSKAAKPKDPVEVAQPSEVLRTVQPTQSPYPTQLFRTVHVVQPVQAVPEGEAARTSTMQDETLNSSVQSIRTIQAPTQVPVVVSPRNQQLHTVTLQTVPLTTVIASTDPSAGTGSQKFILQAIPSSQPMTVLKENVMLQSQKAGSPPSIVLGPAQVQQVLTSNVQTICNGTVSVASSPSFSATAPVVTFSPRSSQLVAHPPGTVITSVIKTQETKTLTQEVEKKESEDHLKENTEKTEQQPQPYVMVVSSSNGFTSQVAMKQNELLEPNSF
# Outline: as §1
# EHF = target: T3, EHF (Homo sapiens, UniProt Q9NZC4 1-300)
# T3 sequence: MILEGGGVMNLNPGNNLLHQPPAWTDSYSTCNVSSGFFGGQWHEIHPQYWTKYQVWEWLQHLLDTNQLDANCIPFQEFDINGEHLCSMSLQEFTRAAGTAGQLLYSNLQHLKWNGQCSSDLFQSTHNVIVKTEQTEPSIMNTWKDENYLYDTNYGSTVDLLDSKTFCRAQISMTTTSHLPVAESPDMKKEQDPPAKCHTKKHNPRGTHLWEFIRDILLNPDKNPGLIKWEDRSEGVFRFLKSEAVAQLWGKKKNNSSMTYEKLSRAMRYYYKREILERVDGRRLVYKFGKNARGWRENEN
# Outline: as §1
# SPIB = SPIB (Homo sapiens, UniProt Q01892 1-262)
# SPIB, sequence (Q01892 whole entry): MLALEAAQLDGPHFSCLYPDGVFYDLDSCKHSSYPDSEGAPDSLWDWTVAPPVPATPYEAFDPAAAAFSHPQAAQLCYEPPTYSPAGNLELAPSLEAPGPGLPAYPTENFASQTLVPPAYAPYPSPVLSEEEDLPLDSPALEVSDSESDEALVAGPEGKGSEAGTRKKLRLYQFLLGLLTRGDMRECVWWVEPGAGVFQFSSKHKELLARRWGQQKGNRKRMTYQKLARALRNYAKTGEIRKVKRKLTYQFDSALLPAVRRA
# Outline: as §1
# ELK3 = target: T4, ELK3 (Homo sapiens, UniProt P41970 1-407)
# T4 sequence: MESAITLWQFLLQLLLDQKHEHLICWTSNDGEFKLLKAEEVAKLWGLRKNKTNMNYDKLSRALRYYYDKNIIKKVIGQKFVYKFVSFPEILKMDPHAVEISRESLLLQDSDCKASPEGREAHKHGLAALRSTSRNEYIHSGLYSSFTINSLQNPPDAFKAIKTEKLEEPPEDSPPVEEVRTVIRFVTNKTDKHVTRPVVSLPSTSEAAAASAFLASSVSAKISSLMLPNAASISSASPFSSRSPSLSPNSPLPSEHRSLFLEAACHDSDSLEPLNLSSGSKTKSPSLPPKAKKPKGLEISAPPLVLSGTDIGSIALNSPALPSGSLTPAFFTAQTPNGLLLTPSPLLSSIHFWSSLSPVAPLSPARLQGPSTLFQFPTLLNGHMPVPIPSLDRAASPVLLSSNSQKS
# Outline: as §1
# SPIC = target: T5, SPIC (Homo sapiens, UniProt Q8N5J4 1-248)
# T5 sequence: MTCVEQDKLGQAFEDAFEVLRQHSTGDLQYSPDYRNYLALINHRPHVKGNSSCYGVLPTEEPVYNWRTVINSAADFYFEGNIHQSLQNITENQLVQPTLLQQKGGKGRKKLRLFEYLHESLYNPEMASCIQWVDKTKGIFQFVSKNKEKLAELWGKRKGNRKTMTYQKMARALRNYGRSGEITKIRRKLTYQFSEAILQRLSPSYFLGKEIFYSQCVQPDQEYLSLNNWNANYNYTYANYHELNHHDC
# Outline: as §1
# ELF4 = ELF4 (Homo sapiens, UniProt Q99607 1-663)
# ELF4, sequence (Q99607 whole entry): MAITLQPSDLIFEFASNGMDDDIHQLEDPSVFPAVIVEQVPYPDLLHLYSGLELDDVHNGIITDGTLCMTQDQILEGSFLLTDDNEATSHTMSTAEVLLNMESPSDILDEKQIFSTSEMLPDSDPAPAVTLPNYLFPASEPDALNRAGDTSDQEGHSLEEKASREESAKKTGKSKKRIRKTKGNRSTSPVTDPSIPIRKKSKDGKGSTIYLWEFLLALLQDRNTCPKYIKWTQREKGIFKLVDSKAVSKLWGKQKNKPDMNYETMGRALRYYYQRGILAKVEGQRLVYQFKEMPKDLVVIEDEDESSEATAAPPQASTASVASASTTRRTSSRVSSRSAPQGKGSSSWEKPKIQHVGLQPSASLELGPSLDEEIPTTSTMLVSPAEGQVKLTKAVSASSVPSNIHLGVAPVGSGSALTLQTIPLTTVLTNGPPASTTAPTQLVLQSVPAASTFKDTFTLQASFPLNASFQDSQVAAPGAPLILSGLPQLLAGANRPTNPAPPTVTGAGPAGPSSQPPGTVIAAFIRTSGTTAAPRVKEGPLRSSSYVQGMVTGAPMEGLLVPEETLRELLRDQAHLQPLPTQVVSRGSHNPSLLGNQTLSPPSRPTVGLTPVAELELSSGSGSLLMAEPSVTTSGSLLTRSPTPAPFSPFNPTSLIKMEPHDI
# Outline: as §1
# ELK4 = target: T6, ELK4 (Homo sapiens, UniProt P28324-2 1-405)
# T6 sequence: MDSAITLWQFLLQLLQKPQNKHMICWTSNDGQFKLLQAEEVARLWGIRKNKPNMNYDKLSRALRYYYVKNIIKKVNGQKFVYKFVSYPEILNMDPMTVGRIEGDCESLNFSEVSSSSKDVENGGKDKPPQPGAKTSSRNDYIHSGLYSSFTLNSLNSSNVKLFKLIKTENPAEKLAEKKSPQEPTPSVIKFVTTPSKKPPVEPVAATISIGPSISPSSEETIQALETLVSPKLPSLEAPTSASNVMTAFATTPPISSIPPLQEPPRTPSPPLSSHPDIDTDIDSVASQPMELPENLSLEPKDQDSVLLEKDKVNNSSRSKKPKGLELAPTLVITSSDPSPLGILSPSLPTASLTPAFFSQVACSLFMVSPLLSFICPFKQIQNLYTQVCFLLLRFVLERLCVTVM
# Outline: as §1
# ETV2 = target: T7, ETV2 (Homo sapiens, UniProt O00321 1-342)
# T7 sequence: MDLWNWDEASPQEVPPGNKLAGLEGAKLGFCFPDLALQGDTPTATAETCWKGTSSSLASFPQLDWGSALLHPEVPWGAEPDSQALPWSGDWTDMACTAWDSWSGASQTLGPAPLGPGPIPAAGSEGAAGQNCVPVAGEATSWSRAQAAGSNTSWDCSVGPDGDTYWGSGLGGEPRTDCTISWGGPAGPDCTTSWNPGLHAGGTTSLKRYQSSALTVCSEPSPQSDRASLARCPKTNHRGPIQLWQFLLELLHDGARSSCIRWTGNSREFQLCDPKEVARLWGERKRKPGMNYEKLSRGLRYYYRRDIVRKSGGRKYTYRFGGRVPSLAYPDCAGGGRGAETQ
# Outline: as §1
# ELF3 = target: T8, ELF3 (Homo sapiens, UniProt P78545 1-371)
# T8 sequence: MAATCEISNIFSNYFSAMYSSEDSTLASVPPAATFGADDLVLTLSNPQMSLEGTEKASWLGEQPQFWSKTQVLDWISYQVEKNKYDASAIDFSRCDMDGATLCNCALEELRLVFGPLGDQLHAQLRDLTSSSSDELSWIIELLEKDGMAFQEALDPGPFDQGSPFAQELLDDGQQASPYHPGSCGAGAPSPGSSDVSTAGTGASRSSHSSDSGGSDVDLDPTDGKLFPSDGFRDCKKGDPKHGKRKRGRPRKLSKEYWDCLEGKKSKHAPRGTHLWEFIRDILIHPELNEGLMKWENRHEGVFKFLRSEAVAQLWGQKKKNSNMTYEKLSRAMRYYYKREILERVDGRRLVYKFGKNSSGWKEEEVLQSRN
# Outline: as §1
# ETV1 = ETV1 (Homo sapiens, UniProt P50549 1-477)
# ETV1, sequence (P50549 whole entry): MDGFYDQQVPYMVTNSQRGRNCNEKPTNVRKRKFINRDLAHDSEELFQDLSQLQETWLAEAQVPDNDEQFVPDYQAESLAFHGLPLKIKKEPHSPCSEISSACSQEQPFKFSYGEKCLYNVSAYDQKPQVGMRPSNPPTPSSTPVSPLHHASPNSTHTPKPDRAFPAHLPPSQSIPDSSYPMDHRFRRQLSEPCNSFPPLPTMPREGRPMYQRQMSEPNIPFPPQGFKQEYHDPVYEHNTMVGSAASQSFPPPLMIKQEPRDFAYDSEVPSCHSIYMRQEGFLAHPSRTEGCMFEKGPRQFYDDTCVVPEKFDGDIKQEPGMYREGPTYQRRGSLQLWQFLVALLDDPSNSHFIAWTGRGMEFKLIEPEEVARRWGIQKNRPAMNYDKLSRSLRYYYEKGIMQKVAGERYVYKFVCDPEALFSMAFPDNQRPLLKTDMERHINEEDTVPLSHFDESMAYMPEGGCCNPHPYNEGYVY
# Outline: as §1
# ERF = target: T9, ERF (Homo sapiens, UniProt P50548 1-548)
# T9 sequence: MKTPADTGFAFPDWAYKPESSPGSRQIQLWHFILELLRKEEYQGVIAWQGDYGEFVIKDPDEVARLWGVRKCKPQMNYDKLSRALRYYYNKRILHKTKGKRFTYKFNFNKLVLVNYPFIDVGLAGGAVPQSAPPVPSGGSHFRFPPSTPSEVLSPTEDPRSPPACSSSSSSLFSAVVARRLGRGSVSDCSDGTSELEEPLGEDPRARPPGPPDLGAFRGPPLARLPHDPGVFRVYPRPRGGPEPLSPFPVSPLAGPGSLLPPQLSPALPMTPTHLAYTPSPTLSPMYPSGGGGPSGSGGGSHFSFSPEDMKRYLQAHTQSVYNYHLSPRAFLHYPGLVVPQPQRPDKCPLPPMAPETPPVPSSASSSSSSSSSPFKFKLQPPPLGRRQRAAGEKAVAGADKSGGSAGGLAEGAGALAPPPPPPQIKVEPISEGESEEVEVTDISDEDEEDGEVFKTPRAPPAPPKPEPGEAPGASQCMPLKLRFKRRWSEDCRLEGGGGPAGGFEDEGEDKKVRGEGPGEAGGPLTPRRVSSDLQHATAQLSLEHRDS
# Outline: as §1
# ETV3L = target: T10, ETV3L (Homo sapiens, UniProt Q6ZN32 1-361)
# T10 sequence: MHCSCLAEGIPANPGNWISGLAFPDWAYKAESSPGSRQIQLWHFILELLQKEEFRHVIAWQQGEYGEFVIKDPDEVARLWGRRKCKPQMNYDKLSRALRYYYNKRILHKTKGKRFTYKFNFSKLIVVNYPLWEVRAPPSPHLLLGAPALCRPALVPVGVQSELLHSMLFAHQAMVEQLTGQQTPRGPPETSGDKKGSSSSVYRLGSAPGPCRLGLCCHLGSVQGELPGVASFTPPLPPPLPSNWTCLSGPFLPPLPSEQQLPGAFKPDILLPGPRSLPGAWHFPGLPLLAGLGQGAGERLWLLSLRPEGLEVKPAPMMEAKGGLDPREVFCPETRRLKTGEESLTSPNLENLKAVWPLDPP
# Outline: as §1
# ETS2 = target: T11, ETS2 (Homo sapiens, UniProt P15036 1-469)
# T11 sequence: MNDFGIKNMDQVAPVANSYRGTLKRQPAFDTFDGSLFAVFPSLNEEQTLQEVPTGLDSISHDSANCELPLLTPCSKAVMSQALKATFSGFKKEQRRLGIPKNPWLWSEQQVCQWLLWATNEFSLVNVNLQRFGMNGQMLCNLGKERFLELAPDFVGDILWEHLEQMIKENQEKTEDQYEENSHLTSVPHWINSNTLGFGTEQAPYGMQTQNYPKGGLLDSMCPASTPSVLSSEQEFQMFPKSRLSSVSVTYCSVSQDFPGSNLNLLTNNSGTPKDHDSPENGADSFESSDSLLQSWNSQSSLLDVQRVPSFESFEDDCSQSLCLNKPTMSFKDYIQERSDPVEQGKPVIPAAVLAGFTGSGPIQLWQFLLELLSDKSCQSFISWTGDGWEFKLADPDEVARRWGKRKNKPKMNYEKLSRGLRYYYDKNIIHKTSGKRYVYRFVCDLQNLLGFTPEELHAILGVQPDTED
# Outline: as §1
# ETV7 = target: T12, ETV7 (Homo sapiens, UniProt Q9Y603 1-341)
# T12 sequence: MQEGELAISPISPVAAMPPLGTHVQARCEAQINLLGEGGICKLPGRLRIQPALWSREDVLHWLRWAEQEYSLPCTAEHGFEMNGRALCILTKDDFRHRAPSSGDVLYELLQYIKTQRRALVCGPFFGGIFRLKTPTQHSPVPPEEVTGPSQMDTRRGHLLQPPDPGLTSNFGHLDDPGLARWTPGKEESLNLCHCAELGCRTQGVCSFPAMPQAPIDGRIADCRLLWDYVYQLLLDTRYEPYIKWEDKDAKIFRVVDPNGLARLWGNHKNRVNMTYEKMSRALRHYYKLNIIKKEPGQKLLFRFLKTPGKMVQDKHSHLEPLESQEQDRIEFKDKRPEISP
# Outline: as §1
sequence,measurement,setting,value
GCTAGT,binding signal,FLI1,"1.1 fold enrichment (6-mer frequency, TF over GST control)"
same,binding signal,GABPA,"1.06 fold enrichment (6-mer frequency, TF over GST control)"
same,binding signal,ELF1,"1.16 fold enrichment (6-mer frequency, TF over GST control)"
same,binding signal,EHF,"1.08 fold enrichment (6-mer frequency, TF over GST control)"
same,binding signal,SPIB,"1.09 fold enrichment (6-mer frequency, TF over GST control)"
same,binding signal,ELK3,"1.11 fold enrichment (6-mer frequency, TF over GST control)"
same,binding signal,SPIC,"1.2 fold enrichment (6-mer frequency, TF over GST control)"
same,binding signal,ELF4,"1.05 fold enrichment (6-mer frequency, TF over GST control)"
same,binding signal,ELK4,"1.07 fold enrichment (6-mer frequency, TF over GST control)"
same,binding signal,ETV2,"1.07 fold enrichment (6-mer frequency, TF over GST control)"
same,binding signal,ELF3,"1.04 fold enrichment (6-mer frequency, TF over GST control)"
same,binding signal,ETV1,"1.02 fold enrichment (6-mer frequency, TF over GST control)"
same,binding signal,ERF,"1.01 fold enrichment (6-mer frequency, TF over GST control)"
same,binding signal,ETV3L,"1 fold enrichment (6-mer frequency, TF over GST control)"
same,binding signal,ETS2,"1.07 fold enrichment (6-mer frequency, TF over GST control)"
same,binding signal,ETV7,"1.13 fold enrichment (6-mer frequency, TF over GST control)"
